CYP2C9 inhib – inhibitors of human CYP2C9. CYP2C9 Supersomes, luciferin-H conversion, luminescence. hit rate 20% among 96,000. P11712. inhibition, % at 5 µM;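 active = blocking of liver enzyme CYP2C9 beyond about 50% at 5 µM, limit read from the data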
Target sequence (P11712 whole entry, looked up): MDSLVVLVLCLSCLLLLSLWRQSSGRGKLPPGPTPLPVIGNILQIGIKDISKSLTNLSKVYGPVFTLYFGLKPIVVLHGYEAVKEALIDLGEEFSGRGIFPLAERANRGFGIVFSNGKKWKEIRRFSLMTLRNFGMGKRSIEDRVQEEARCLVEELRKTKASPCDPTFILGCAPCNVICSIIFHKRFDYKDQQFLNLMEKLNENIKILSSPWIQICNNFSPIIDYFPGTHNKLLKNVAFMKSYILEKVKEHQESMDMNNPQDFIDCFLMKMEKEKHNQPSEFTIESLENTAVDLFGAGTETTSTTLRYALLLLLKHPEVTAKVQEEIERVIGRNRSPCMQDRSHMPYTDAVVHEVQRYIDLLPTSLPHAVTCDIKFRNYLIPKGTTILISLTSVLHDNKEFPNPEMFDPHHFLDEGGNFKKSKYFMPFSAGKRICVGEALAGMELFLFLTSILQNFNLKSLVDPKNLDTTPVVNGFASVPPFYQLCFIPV
CYP2C9 act – increases human cytochrome P450 2C9 activity | activation factor at 5 µM | recombinant CYP2C9, luciferin-H conversion, luminescence; hits give high values; factor 1 = untreated enzyme, 0 = blocked | hit rate 1.4% among 96,000 | P11712;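 active = activation factor of 2 or more for CYP2C9 at a 5 µM dose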
CYP2C19 inhib – inhibitors of human CYP2C19; P33261; CYP2C19 Supersomes, luciferin-H EGE luminescence, 30 min; inhibition, % at 5 µM; hit rate 21% among 96,000; AID 778;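 active = CYP2C19 inhibition above a set limit at 5 µM in the primary screen, cut at about 50% in these data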
Measles CPE – protection of cells from measles virus; Measles virus-infected cells, CPE protection, absorbance; protection (pct of control), % at 4 µM; hit rate 1.5% among 140,000; AID 841; in the data active = protection mostly above about 24%, no sharp cut-off; inactive = mostly below about 26%
CYP2C19 act – activators of human cytochrome P450 2C19 | activation factor at 5 µM | recombinant CYP2C19, luciferin-H EGE luminescence; hits give high values; 0 = fully inhibited enzyme, 1 = untreated enzyme | AID 1025 | 96,000 tested, under 10 active | P33261;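 active = activation factor of at least 2 at 5 µM in the primary screen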
Large screens that a line does not name were inactive. An excerpt weighted towards active compounds, which were near 22% of everything screened.

Cc1ccc(CSc2nc3ncccc3[nH]2)cc1	CYP2C9 inhib 56, CYP2C19 inhib 76
CCOC(=O)C(NC(C)=O)C(OC(C)=O)c1cccc(N(CCO)CCO)c1 (centres undefined)	none
COC(=O)CNc1nc(OC)nc(N(C)C)n1	none
CC1=CN2C(=NC(=O)CC2(C)C(=O)N(CC(=O)NC2CCCC2)c2ccccc2C)C=C1 (centres undefined)	none (no result: CYP2C9 inhib, CYP2C9 act, CYP2C19 inhib, CYP2C19 act)
Cc1cc(N2C(=O)C=CC2=O)c([N+](=O)[O-])cc1C	none (no result: CYP2C9 inhib, CYP2C9 act, CYP2C19 inhib, CYP2C19 act)
CCn1c2ccccc2c2cc(/C=N/n3cn[nH]c3=S)ccc21	CYP2C19 inhib 81
CCc1cccc(NC(=O)Cn2ncn3c(cc4ccccc43)c2=O)c1	none
COc1cccc(-c2nc3ccccc3c(=O)o2)c1	none
O=C(c1ccc(Br)s1)N1CCN(Cc2ccc3c(c2)OCO3)CC1	none
CCOC(=O)C1CCN(c2c(NCCN3CCN(c4ccccc4)CC3)c(=O)c2=O)CC1	none
C/C(Cl)=C/Cn1c(NCCCn2ccnc2)nc2c1c(=O)[nH]c(=O)n2C	CYP2C9 inhib 90, CYP2C19 inhib 52
Cc1ccc(S(=O)(=O)N(C)Cc2ccc(-c3nnc4n3CCC4)cc2)cc1	CYP2C19 inhib 88
O=C(NC1CCCc2ccccc21)C1CCN(S(=O)(=O)c2cnc[nH]2)CC1 (centres undefined)	CYP2C9 inhib 70
COc1cccc(C(=O)COC(=O)c2ccc(NC(C)=O)cc2)c1	none (no result: CYP2C9 inhib, CYP2C9 act, CYP2C19 inhib, CYP2C19 act)
CCN1CCN(S(=O)(=O)c2ccc3c(c2)OCCO3)CC1	none
Cc1csc(NC(=O)C(CC(C)C)NS(=O)(=O)c2ccc3c(c2)oc(=O)n3C)n1 (centres undefined)	CYP2C9 inhib 55
O=C(O)CC1Oc2ccc(Cl)cc2NC1=O (centres undefined)	CYP2C9 inhib 55
O=C(CCN1CCN(CC(=O)Nc2ccccc2F)CC1)Nc1ccccc1F	CYP2C19 inhib 74
COc1ccc(-c2nnc3sc(COc4ccc(C)cc4)nn23)cc1	none
COc1cc(C(=O)NCc2nnc(SCC(=O)N3CCc4ccccc43)o2)cc(OC)c1OC	CYP2C9 inhib 79, CYP2C19 inhib 64
Cc1ccccc1-n1nc(C)c2cc(C(=O)N3CCN(S(=O)(=O)c4ccccc4)CC3)sc21	none (no result: Measles CPE)
CC(Oc1ccc(Cl)cc1Cl)C(=O)NC(=S)N1CCc2ccccc21 (centres undefined)	none (no result: CYP2C9 inhib, CYP2C9 act, CYP2C19 inhib, CYP2C19 act)
O=C(Nc1ccccc1Cl)N1CCN(c2ncccn2)CC1	CYP2C19 inhib 85
CCOC(=O)Cc1csc(NC(=O)c2c(-c3ccccc3)noc2C)n1	CYP2C9 inhib 83, CYP2C19 inhib 82
CCOC(=O)C1CCN(c2nc3ccccc3nc2C(C#N)C(=O)OC(C)C)CC1 (centres undefined)	CYP2C19 inhib 92
O=c1cc(CSc2nnnn2-c2ccccc2)[nH]c2[nH]n(-c3ccccc3)c(=O)c12	CYP2C9 inhib 56
O=C(COc1ccccc1Cl)NC(=S)Nc1cccc(NC(=O)c2ccccc2Cl)c1	CYP2C9 inhib 67
Cc1ccc(C(=O)COC(=O)c2cc(Cl)nc3ccccc23)cc1C	CYP2C9 act 2
Cc1cc(C(=O)CN2C(=O)c3ccccc3C2=O)c(C)n1Cc1cccs1	none (no result: CYP2C9 inhib, CYP2C9 act, CYP2C19 inhib, CYP2C19 act)
CCOC(=O)c1[nH]c2ccccc2c1NC(=O)c1ccc(S(=O)(=O)N2CCCC2)cc1	Measles CPE 21 (no result: CYP2C9 inhib, CYP2C9 act, CYP2C19 inhib, CYP2C19 act)
Cn1ccnc1SCC(=O)c1ccc(Br)cc1	CYP2C19 inhib 93
O=C(Nc1ccc(Cl)cc1)OCCn1nnnc1C(c1ccccc1Cl)N1CCOCC1 (centres undefined)	CYP2C9 inhib 54
CCOC(=O)c1cccc(NC(=O)C(C)N2C(=O)c3ccccc3C2=O)c1 (centres undefined)	CYP2C9 inhib 96.8, CYP2C19 inhib 57.1
Cc1nc2ccc(S(=O)(=O)NCC(=O)N3CCOCC3)cc2s1	none
O=C(C1CCN(S(=O)(=O)Cc2ccccc2)CC1)N1CCN(c2ncccn2)CC1	none
CN(C)c1ccnc(-n2cccc2/C=N/OCc2ccc(F)cc2Cl)c1C#N	CYP2C9 inhib 96, CYP2C19 inhib 98
CCSCCOC(=O)C1=C(C)NC(=O)NC1c1cc(OC)ccc1OC (centres undefined)	none
Cc1cc(C)nc(NC(=O)/C=C/c2ccc3c(c2)OCO3)c1	none (no result: CYP2C9 inhib, CYP2C9 act, CYP2C19 inhib, CYP2C19 act)
COc1cccc(-c2cc(=O)c3cc(NC(=O)c4ccc(N(C)C)cc4)ccc3[nH]2)c1	none (no result: CYP2C9 inhib, CYP2C9 act, CYP2C19 inhib, CYP2C19 act)
COCCNC(=O)c1ccc(NS(=O)(=O)c2cc(C)ccc2C)cc1	none
CN(CC(=O)Nc1nccs1)S(=O)(=O)c1ccc(F)cc1	CYP2C19 inhib 67.2
Cc1cccc(C(=O)N[C@H](C(=O)OCC(=O)NC2CCS(=O)(=O)C2)C(C)C)c1 (some centres undefined)	none (no result: CYP2C9 inhib, CYP2C9 act, CYP2C19 inhib, CYP2C19 act)
O=C(C1CCN(S(=O)(=O)c2ccc3c(c2)OCCO3)CC1)N1CCc2ccccc21	none
Cc1ccc(C)c(C(=O)COC(=O)c2ccc(Br)o2)c1	none
CCCS(=O)(=O)N1CCCC(C(=O)NCCCN2CCN(c3ccc(F)cc3)CC2)C1 (centres undefined)	CYP2C9 act 2.7
CCCc1ccc(-c2cc(NC(=O)CSc3n[nH]c(N)n3)n(-c3ccccc3)n2)cc1	CYP2C9 inhib 58
COc1ccc(OCc2nc(N)nc(Nc3ccccc3)n2)cc1	CYP2C9 inhib 70, CYP2C19 inhib 68
O=C(CCCc1nc2ccccc2s1)N1CCN(S(=O)(=O)c2cccs2)CC1	none
CCC(C)(C(=O)NC1CCCC1)N(CC1CCCO1)C(=O)c1ccc2c(c1)OCO2 (centres undefined)	none
O=C(CNS(=O)(=O)c1cccs1)N1CCN(c2ccccn2)CC1	none
COCC(=O)Nc1ccc(S(=O)(=O)Nc2cc(C)nc(C)n2)cc1	none
COc1ccc(NC(=O)C2CCCCN2S(=O)(=O)c2ccc(F)cc2)c(OC)c1 (centres undefined)	none
Cc1ccc(NC(=O)C(=O)c2c(-c3ccccc3)cc3ccccn23)cc1S(=O)(=O)N1CCOCC1	CYP2C19 inhib 88
O=C(O)c1cccc(N/N=C/c2cccs2)c1	none (no result: CYP2C9 inhib, CYP2C9 act, CYP2C19 inhib, CYP2C19 act)
COCCNC(=O)CSc1nc2ccc(N3CCOCC3)cc2c(=O)n1CCc1ccccc1	CYP2C9 inhib 64, CYP2C19 inhib 61
Cc1ccc(C)n1-c1nccc(-c2cccs2)n1	none
O=c1c(-c2ccccc2)n[nH]c2ccccc12	none
O=C(O)C1C2C=CC(O2)C1C(=O)NCCCn1ccnc1 (centres undefined)	none
CCc1cc2c(C)cc(=O)oc2cc1OC(=O)C1CCCN1C(=O)OC(C)(C)C (centres undefined)	none
CNc1nc(C)nc(-c2ccccc2O)n1	CYP2C9 act 2.1
O=c1[nH]c2ccc(S(=O)(=O)N3CCC(Cc4ccccc4)CC3)cc2o1	none
O=C(NCc1ccco1)C1CCCCN1S(=O)(=O)c1ccc(F)cc1 (centres undefined)	CYP2C19 inhib 61.4
CC1CCCCC1NC(=O)CO/N=C/c1ccccc1OC(F)F (centres undefined)	none (no result: CYP2C9 inhib, CYP2C9 act, CYP2C19 inhib, CYP2C19 act)
CCCc1cc(=O)[nH]c(SCC(=O)N2CCN(c3ccc(F)cc3)CC2)n1	none
COc1ccccc1-n1cnc2cc(NC(=O)c3ccco3)ccc21	CYP2C19 inhib 65
